Laboratory results from paper PMC12136788.
Residue numbers refer to the chain shown, from its start. In all, about 5,800 sequences were measured (“enrichment r”: median about 0.68, highest 2% from about 11 on). Many of the other results were omitted from the sample, so the highest values are more common in it than they were.

T1: UNK ZnF1-6 (called full-length) (human, UniProt Q9C0B0 30-357)
T1 sequence: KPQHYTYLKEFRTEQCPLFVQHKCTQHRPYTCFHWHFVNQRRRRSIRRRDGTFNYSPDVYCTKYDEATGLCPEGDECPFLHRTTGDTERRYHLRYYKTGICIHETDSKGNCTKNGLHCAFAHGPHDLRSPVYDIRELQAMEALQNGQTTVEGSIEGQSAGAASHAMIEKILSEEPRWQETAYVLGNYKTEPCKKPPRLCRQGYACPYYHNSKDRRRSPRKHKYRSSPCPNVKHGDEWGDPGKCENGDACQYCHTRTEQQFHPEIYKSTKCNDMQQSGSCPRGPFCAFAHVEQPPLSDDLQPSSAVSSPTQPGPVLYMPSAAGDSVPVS

B1: chrX:47571900:47572933:-|three_prime_utr|ENSG00000008056|control|control|control (ssRNA)
RNA: GGGAGUUCUACAGUCCGACGAUCAAACCUGACUCCUCCUGGCCCUAAAUCCGGUUCUCACAUGUGGAAUCCCCAAGUCCUUUUAGAACCCCACUCGUGGUCACUUCAGGAUCUACUUCUGUUUUAGAACCUCCACAUUCCUGACAACAGAGGAUUGAGCAUCA
B2: chr4:87473334:87473774:-|three_prime_utr|ENSG00000152583|control|control|control (ssRNA)
RNA: GGGAGUUCUACAGUCCGACGAUCCUUUCCAGCAUCCUCCUCUGUUCUAACCACUUCAGAAAUAUAUGCAGCUGUGAUACUUGUAGAUUUAUAUUUAGCAAAAUGUUAGCAUGUAUGACAAGACAAUGAGAGUAAUUGCUUGACCAACAGAGGAUUGAGCAUCA
B3: chr15:93024873:93024975:+|3pUTR|ENSG00000173575|unk|total|mutant (ssRNA)
RNA: GGGAGUUCUACAGUCCGACGAUCGGUCCAGCUCUGAUUCGGGUCACCACUCCUGCACUUUGGCACCCCAUCCCAUUCCAGCCCCGUUCUGGCCUCCCACUUUGACGGGCACUUGGAGGAGGAGCUGACUGUGUGUGUACCAGCCAACAGAGGAUUGAGCAUCA
B4: ENSG00000181035:stop:overlap|stop_codon|ENSG00000181035|stop_codon|NA|stop_codon (ssRNA)
RNA: GGGAGUUCUACAGUCCGACGAUCUGGGCAUCAGCUUCACCACCUUCGACCUCAUGCAGAUCCUGCUGCGGCACCUGCAGAGCUAGGGGACCCUGAGCUGCUCUCAGGACGGUGGACCGGUGACCCCUUUGUAUUCUGGGCCCACAACAGAGGAUUGAGCAUCA
B5: chr5:180576808:180576909:+|3pUTR|ENSG00000113300|unk|total|mutant (ssRNA)
RNA: GGGAGUUCUACAGUCCGACGAUCUAUUUUCCGUGUCCUAAAUAAUUUUCAAUAAUCUAUAAUCCCUAAAAUGCAAUAAAAACCCGUAUGUUUUCACGGUGUAUAUUUUUUUUCAAAAAUUCUGUAACAAAUAUAUUUAAUGUGCAACAGAGGAUUGAGCAUCA
B6: chr19:18196783:18197469:-|three_prime_utr|ENSG00000105649|control|control|control (ssRNA)
RNA: GGGAGUUCUACAGUCCGACGAUCACUACCCGGGCCUGACCCGGCCCCUACCAGCCACGGGCACAAGACCCCUGCUCCUGACUUAGCCCGUCACCCUUAUUUAUUAUUGUAGCUAUUUAUUUAUUUAUUGAAGAUGUCCCCCAGCAACAGAGGAUUGAGCAUCA
B7: chr8:37861146:37861251:-|3pUTR|ENSG00000156675|unk|FALSE|unique (ssRNA)
RNA: GGGAGUUCUACAGUCCGACGAUCCUGUGCAGAGCAAGAAGAUGAUACUUAUUUUUGAAUUUGUAUUUUUAAAACUAGAUUUAUAGACUUUUUUUUUUUUUAACUAGGGCACUUGCUUCCUUCUUAGCUAAAAGCACCAGCUGACAACAGAGGAUUGAGCAUCA
B8: chr7:20412070:20412171:+|3pUTR|ENSG00000105855|msi1|total|mutant (ssRNA)
RNA: GGGAGUUCUACAGUCCGACGAUCCUUUUUUUUUAUAAUAAACUUCCAAGAUUUGCUGUCUUCCAGCACUUGAGUUAAAGUACCCGAUACUGCAUUUUGAUGAAGACUAACCCCAUCUCAUAUUCUACCCUAAAGAGAACUGAACAACAGAGGAUUGAGCAUCA
B9: chr5:180576808:180576909:+|3pUTR|ENSG00000113300|unk|FALSE|unique (ssRNA)
RNA: B5 RNA with C83U, C84A
B10: chr7:80742902:80743013:-|3pUTR|ENSG00000075223|msi1_unk|total|mutant (ssRNA)
RNA: GGGAGUUCUACAGUCCGACGAUCUCAGAGUCACAGUUCCCUUUAUUUCACAUAAGCCCAAACUGACCGACAGUAACGGUGUUCCGUUUUAUACUAUAUUUGUGCUAUUUAAUUCUUUCUAUUUUCACAAUUAUUAAAUUGUGUCAACAGAGGAUUGAGCAUCA
B11: chr1:161190761:161190881:-|3pUTR|ENSG00000158859|msi1|total|mutant (ssRNA)
RNA: GGGAGUUCUACAGUCCGACGAUCUGCGGGUCACAGGAGGGAGGGGGAAGGCAGGGAGGGCCUGGGCCCCAGUUGUAUUUAUUCCGUAUUUAUUCACUUUUAUUCCGCACCAGGGAAGGGGACAAGGACCCGGGUCCUGGGGAACAACAGAGGAUUGAGCAUCA
B12: chr1:161190761:161190881:-|3pUTR|ENSG00000158859|msi1|FALSE|unique (ssRNA)
RNA: B11 RNA with C83U, C84A, C104U, C105A, C129U, C130A
B13: chr19:39539560:39539696:-|CDS|ENSG00000176396|unk|FALSE|unique (ssRNA)
RNA: GGGAGUUCUACAGUCCGACGAUCCGGGAACGGAGGCCUGGCUGCGUUGCCCUAUCUCCGUCUCCGCCACCCACUUAGCGUUUUAGGCAUCAAUUACCAGCAGUUUCUCCGCCACUAUCUGGAAAAUUACCCGAUUGCUCCCGGCAACAGAGGAUUGAGCAUCA
B14: chr1:203709306:203709407:+|CDS|ENSG00000058668|msi1|total|mutant (ssRNA)
RNA: GGGAGUUCUACAGUCCGACGAUCUCCAGAGAAGGAGGGAGGCCUGCCUCGGCAGGUGGGCAACAAGACCGAGUGUGCUCUGCCCGGCUUUGUCACAGAUCUGAAGCAGGAUUAUCAGGCUGUGCGUAAUGAAGUGCCCGAGGACAACAGAGGAUUGAGCAUCA
B15: chr1:225789428:225789553:+|3pUTR|ENSG00000143742|unk|FALSE|unique (ssRNA)
RNA: GGGAGUUCUACAGUCCGACGAUCUUAGAGAAAGUGUUGGGACAGAAAGUACUUUAUGUAACUAAGUGGGCUGUUCAGAAGCUUAGAGGUCAUUUUUUGUAAUUUUCUUUUUAAUUACUUUAGAGAGCUAGGGAUGCAAAUGUUCAACAGAGGAUUGAGCAUCA
B16: chr22:27980698:27980799:-|3pUTR|ENSG00000100154|unk|total|mutant (ssRNA)
RNA: GGGAGUUCUACAGUCCGACGAUCUAACCAUUAAUUUAUUUUAUAAAGAAAGGAAAUGCUGAAAGUCGUAUCCGUACUGAGUUCCGUUGGAGAAUUCCGAUAAGUAAGUAUCUUUCCGGUAAUUCUAAAAUUAAAAUCCUACCCCAACAGAGGAUUGAGCAUCA
B17: ENSG00000124766:be:win_3501|3pUTR|ENSG00000124766|bound_else_gene|NA|bound_elsewhere_windowed (ssRNA)
RNA: GGGAGUUCUACAGUCCGACGAUCAACUUGUAAACCACAUCUUUUUUGCACUUUUUUUAUAAGCAAAAACGUGCCGUUUAAACCACUGGAUCUAUCUAAAUGCCGAUUUGAGUUCGCGACACUAUGUACUGCGUUUUUCAUUCUCAACAGAGGAUUGAGCAUCA
B18: chr10:60791946:60792061:+|CDS|ENSG00000170312|unk|FALSE|unique (ssRNA)
RNA: GGGAGUUCUACAGUCCGACGAUCGUCAGCUCGUUACUCAACUCCAGUUGACAUUUGGAGUAUAGGCACCAUAUUUGCUGAACUAGCAACUAAGAAACCACUUUUCCAUGGGGAUUCAGAAAUUGAUCAACUCUUCAGGAUUUUCAACAGAGGAUUGAGCAUCA
B19: chr19:13098382:13098626:+|3pUTR|ENSG00000008441|msi1|FALSE|unique (ssRNA)
RNA: GGGAGUUCUACAGUCCGACGAUCACGCAGUAUAUACGAGUAUCUCUAUAUAUAGUACUAAUGGAUUUGGUGUGCUUCCCCCUUAGCGUCCCCCUCCCUCUGCUCCUCCUCCUUCAGCCUGGUCUCCCCCUCUUCUCUGCCCUCCAACAGAGGAUUGAGCAUCA
B20: chr2:15946816:15946917:+|3pUTR|ENSG00000134323|unk|FALSE|unique (ssRNA)
RNA: GGGAGUUCUACAGUCCGACGAUCUAUAUGCCUUUUUCCUAGCCUGUUUCUUCCUGUUAAUGUAUUUGUUCAUGUUUGGUGCAUAGAACUGGGUAAAUGCAAAGUUCUGUGUUUAAUUUCUUCAAAAUGUAUAUAUUUAGUGCUCAACAGAGGAUUGAGCAUCA
B21: chr6:132743869:132744491:-|three_prime_utr|ENSG00000112303|control|control|control (ssRNA)
RNA: GGGAGUUCUACAGUCCGACGAUCAUGUGGGACCAGCAAUUCAGCAAUAACUUACCUGCUAAUAUUCAUAUUAUUAAUGAUCAUAGCUUUGCAAAAUAUUGUAAUGUUAUAGGGCGUCUCUUUAUCACUCAGCUUCUGCAUCAUCAACAGAGGAUUGAGCAUCA
B22: chr17:142788:147440:-|three_prime_utr|ENSG00000272636|control|control|control (ssRNA)
RNA: GGGAGUUCUACAGUCCGACGAUCGAGACCUCAGCACCUGCCCAGGGGAAGGGGACACGCCCAUCUGGGAGCAAAGACCCUUCUAGAGGCCAGCCCCGGCUGAGAGGACAGGAGUGUGGGGGCGCCUUGGCGGACAGUGGGAACCAACAGAGGAUUGAGCAUCA
B23: ENSG00000006432:stop:overlap|stop_codon|ENSG00000006432|stop_codon|NA|stop_codon (ssRNA)
RNA: GGGAGUUCUACAGUCCGACGAUCGAGCGGAACUGAACACACACAGGCCUGCCCCUUAUGAGAUCCAGCAGGAGUUCUGGUCUUAGCACGAAAAGGAUUGGGGCGGGCAAGGGGGACAGCCAGCGGAGAUGAGGGGAGCUGGCGCAACAGAGGAUUGAGCAUCA
B24: chr6:149410404:149410522:+|3pUTR|ENSG00000055208|unk|total|mutant (ssRNA)
RNA: GGGAGUUCUACAGUCCGACGAUCUUAUAUUUCUAUAUGUACCGUGUAACCGCCUUUUGUUAACUAAUUUUCUUUUUUCCUUUCCGUAAUUAAGCACGAUCAUGUCCCUUUUUAAGCCUUACCUGAGAGGAACAAUGCCUUAAACAACAGAGGAUUGAGCAUCA
B25: chr16:1487315:1487970:-|CDS|ENSG00000251692|control|control|control (ssRNA)
RNA: GGGAGUUCUACAGUCCGACGAUCGGGGGAGCUGGCGCAGCUCAAGGCCUGGGUGAGGAAGCUGCAGCGCCGAGGCCGGAAAGUAGACACGCGGCUGCGGGCCUUGGACCUCACCCUGGGCGAGAGGAGCCAGCAGCGGGCCCGCAACAGAGGAUUGAGCAUCA
B26: chr3:112140897:112141281:-|three_prime_utr|ENSG00000172139|control|control|control (ssRNA)
RNA: GGGAGUUCUACAGUCCGACGAUCACUUUUUGCAAAAUUUCCUUGAUUUAAAAUAUUUGUUAUUUUAAAUAUACAAAACAUUUUAGAAAAUCUUAGAGUAAAUUUUAGUCUUAAAGCCAGAAAAUAAGUUUAUAGCCAUCUAGACAACAGAGGAUUGAGCAUCA
B27: chr10:52765379:52768136:-|three_prime_utr|ENSG00000165471|control|control|control (ssRNA)
RNA: GGGAGUUCUACAGUCCGACGAUCUUGUUCCUUUUGUGGGCAAUCACUAAAAAUGAUCACUAACAGCACCAACAAAGCAAUAAUAGUAGUAGUAGUAGUUAGCAGCAGCAGUAGUAGUCAUGCUAAUUAUAUAAUAUUUUUAAUCAACAGAGGAUUGAGCAUCA
B28: chr6:149410404:149410522:+|3pUTR|ENSG00000055208|unk|FALSE|bound_elsewhere (ssRNA)
RNA: B24 RNA with C41U, C42A, C49U, C50A, C83U, C84A

molecular target: T1, UNK ZnF1-6 (called full-length); test: nsRBNS (natural sequence RNA bind-n-seq); RBNS binding buffer (assumed for nsRBNS): 25 mM Tris pH 7.5, 150 mM KCl, 3 mM MgCl2, 0.01% Triton X-100, 500 ug/ml BSA, 20 U/ml SUPERase-In, 4 C; UNK is unkempt and MSI1 is Musashi-1; names of the RNAs are library labels; protein concentration not given here; high values mean tight binding

Binder	binding signal [enrichment R]
B1	0.975
B2	2.1
B3	4.11
B4	1.2
B5	10.6
B6	66
B7	53.1
B8	0.911
B9	20.9
B10	1.71
B11	2.05
B12	32.9
B13	1.3
B14	0.691
B15	1.53
B16	0.76
B17	0.497
B18	0.452
B19	1.99
B20	1.93
B21	0.744
B22	0.805
B23	11.7
B24	4.24
B25	0.727
B26	2.83
B27	16.5
B28	66
